In PubChem BioAssay (EPA / NIEHS) one finds outcome data, which are given here for 26 compounds.

Molecules are shown by their SMILES. Inconclusive results are not listed. Activity calls are given as the source filed them. Rule for the calls: active = hit-call score of the fitted dose curve at least 0.9, where 1 is the maximum; inconclusive = response in the unintended direction; inactive = score below 0.9.

Read-out in this test: organic anion transporter (SLCO1B1), SLCO1B1 (gene 10599)
Description: CLD_SLCO1B1_24hr: CellzDirect (CLD) Gene Expression Assay for organic anion transporter (SLCO1B1) at 24 hours (AID 2283690). The method, then:
CLD_24hr is a cell-based, multiplexed-readout assay that uses hepatocyte, a human liver primary cell, with measurements taken at 24 hours after chemical dosing in a 96-well plate.CLD_SLCO1B1_24hr is one of 16 assay component(s) measured or calculated from the CLD_24hr assay. It is designed to make measurements of mRNA induction, a form of inducible reporter, as detected with chemiluminescence signals by Quantitative Nuclease Protection Assay (qNPA) technology.Data from the assay component CLD_SLCO1B1_24hr was analyzed at the endpoint, CLD_SLCO1B1_24hr, in the positive analysis fitting direction relative to DMSO as the negative control and baseline of activity. Using a type of inducible reporter, gain-of-signal activity can be used to understand changes in the reporter gene as they relate to the gene SLCO1B1. Furthermore, this assay endpoint can be referred to as a primary readout. To generalize the intended target to other relatable targets, this assay endpoint is annotated to the transporter intended target family, where subfamily is organic anion transporter.
Human hepatocyte cultures were treated daily for two consecutive days with fresh dosing solutions containing appropriate concentrations of the 320 ToxCast chemicals (chemical identities were blinded to CellzDirect and other ToxCast collaborators), vehicle control (0.2% DMSO), and positive control inducers as summarized in Table 1. Due to the large number of treatment groups and chemicals examined, the ToxCast chemicals were divided into two groups (spanning two independent cultures of hepatocytes from separate donor preparations (Hu778: ToxCast plates 1 and 2; Hu776: ToxCast plates 3 and 4). Each preparation of human hepatocyte cultures was treated with respective vehicle control, medium only control, set of six positive controls/reference chemicals for the five hepatic receptor pathways, and a subset of eight of the ToxCast chemicals (indoxacarb, pyrithiobac-sodium, norflurazon, cyhalofop-butyl, methomyl, thiram, acetochlor, and propiconazole). These replicate data, coupled with internal replicates designed within the blinded ToxCast chemical library, provided additional data to evaluate interindividual differences between hepatocyte preparations and their potential impact on chemical profiles.Cell morphology and integrity were evaluated using phase-contrast microscopy as an indicator of hepatocyte cell health (Tyson & Green, 1987). Cultures for each treatment group (i.e., media, vehicle [0.2% DMSO], positive control inducers [multiple concentrations], and the ToxCast chemicals [multiple concentrations]) were observed and cell morphology was assessed relative to vehicle control cultures at each harvest time point (0, 6, 24, or 48 h). […] Images were evaluated at the conclusion of the study to assess changes in cell integrity and account for the effects of chemical exposure on uncharacteristic changes in concentration-dependent gene expression profiles. The results from these determinations of apparent cytotoxicity were annotated (yes/no) alongside the corresponding qNPA data for reference.At the conclusion of each treatment period, hepatocyte cultures (96-well) were washed with 1 volume of HBSS, lysed by addition of 25 ul ArrayPlate lysis buffer (HTG, Tucson, AZ), and 70 ul/well of Denaturation Oil, denatured by incubation at 95C for 10 min, and frozen at approximately -70C until analysis by nuclease protection assay (qNPA) (Roberts et al., 2007). For qNPA analysis, cell lysates were thawed at 50C for approximately 30 min, qNPA probes were added, and samples were incubated at 95C for 10 min to begin the detection process by denaturing the target RNA, dissociating the duplexes and secondary structure hybridization. At the conclusion of the hybridization period, S1 nuclease reagent was added to each sample to digest all nonprotected nucleotides at 50C for 60-90 min. […]
Regarding `CC(C)C1(C)N=C(c2nc3ccccc3cc2C(=O)O)NC1=O` (stereo unspecified), the result was inactive.
Under `COc1nc(C)nc(NC(=O)NS(=O)(=O)c2ccccc2Cl)n1` stands “inactive”.
The value for `O=C(O)c1nc(Cl)ccc1Cl` was “inactive”; that for `Cc1cc(Cl)ccc1OCC(=O)O` was “inactive”; that for `CNC(=O)ON=CC(C)(C)SC` was “inactive”.
The value for `COP(N)(=O)SC` (stereo unspecified) was “inactive”; that for `CCON=C(CC)C1=C(O)CC(c2c(C)cc(C)cc2C)CC1=O` (stereo unspecified) was “inactive”.
On to `Oc1ccccc1-c1ccccc1`, for which the compound was classed as inactive.
The value for `N#Cc1cc(Br)c(O)c(Br)c1` was “inactive”; that for `COc1ccc(C(c2ccc(OC)cc2)C(Cl)(Cl)Cl)cc1` was “inactive”.
Under `O=C(Nc1ccccc1)Nc1ccnc(Cl)c1` stands “inactive”.
The value for `C#CCOS(=O)OC1CCCCC1Oc1ccc(C(C)(C)C)cc1` (stereo unspecified) was “inactive”; that for `COC(=O)C=C(C)OP(=O)(OC)OC` was “inactive”; that for `C=CCC1=C(C)C(OC(=O)C2C(C=C(C)C)C2(C)C)CC1=O` (stereo unspecified) was “inactive”.
As to `COC(=O)C(C)Oc1ccc(Oc2ccc(Cl)cc2Cl)cc1` (stereo unspecified), the compound was called inactive.
The value for `Cc1c(F)c(F)c(COC(=O)C2C(/C=C(\Cl)C(F)(F)F)C2(C)C)c(F)c1F` (stereo unspecified) was “inactive”; that for `CCNc1nc(Cl)nc(NCC)n1` was “inactive”.
Under `CC(C)(C)c1ccc(CSc2cnn(C(C)(C)C)c(=O)c2Cl)cc1` stands “inactive”; under `CCOc1cc(Oc2ccc(C(F)(F)F)cc2Cl)ccc1[N+](=O)[O-]`, “inactive”; under `COC(=O)c1ccccc1C(=O)OC`, “inactive”.
The value for `COc1nc(C)nc(NC(=O)NS(=O)(=O)c2ccccc2CCC(F)(F)F)n1` was “inactive”; that for `CC1COC(Cn2cncn2)(c2ccc(Oc3ccc(Cl)cc3)cc2Cl)O1` (stereo unspecified) was “inactive”.
`C=CC1(C)OC(=O)N(c2cc(Cl)cc(Cl)c2)C1=O` (stereo unspecified): the outcome was inactive.
The value for `CCOC(=O)CC(SP(=S)(OC)OC)C(=O)OCC` (stereo unspecified) was “inactive”; that for `CCc1nn(C)c(C(=O)NCc2ccc(C(C)(C)C)cc2)c1Cl` was “inactive”.
Under `COC(=O)N(OC)c1ccccc1COc1ccn(-c2ccc(Cl)cc2)n1` stands “inactive”.
